Source: the supplement of paper PMC6555819

Key:
Assay in all cases: PBM binding z-score (relative to random genomic background probes); higher = stronger binding; sequences stand for … in GC…GCGATTGACAGCGTAGAATGAAGG
[1] = test system: PPARg:RXRa DBDmut IVT, anti-RXR (DBD mutation: RXRa K156A/R161A, NR concentration 270 nM, RXRa partner concentration 90 nM)
Procedure, shortened: (§1)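 The probes on custom Agilent 4×180K protein-binding microarrays were double-stranded, with 34-nt variable regions bearing direct-repeat seeds, single-nucleotide variants, half-site ablations and random human genomic background sequences. Incubation lasted 1 h with ligand-free nuclear receptor dimers in PBS pH 7.4, 2% milk, 0.02% Triton X-100, 1 mM DTT, 0.2 mg/mL BSA and 0.4 mg/ml salmon testes DNA. Antibodies against each partner (one per run) detected bound dimers, and fluorescence scans were regression-normalized. Binding z-scores take the random background probes as reference.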

[2] = test system: PPARg:RXRa IVT, anti-PPARg (NR concentration 270 nM, RXRa partner concentration 90 nM)
Procedure, shortened: as §1

[3] = test system: PPARg DBDmut:RXRa IVT, anti-PPARg (DBD mutation: PPARg1 K132A/R137A, NR concentration 270 nM, RXRa partner concentration 90 nM)
Procedure, shortened: as §1

[4] = test system: PPARg DBDmut IVT, anti-PPARg (DBD mutation: PPARg1 K132A/R137A, NR concentration 270 nM)
Procedure, shortened: as §1

[5] = test system: PPARg homodimer (NR concentration 180 nM)
Procedure, shortened: as §1

[6] = test system: PXR:RXRa (NR concentration 270 nM, RXRa partner concentration 90 nM)
Procedure, shortened: as §1

[7] = test system: PXR homodimer (NR concentration 270 nM)
Procedure, shortened: as §1

[8] = test system: RARa:RXR (NR concentration 270 nM, RXRa partner concentration 90 nM)
Procedure, shortened: as §1

[9] = test system: RARa homodimer (NR concentration 270 nM)
Procedure, shortened: as §1

[10] = test system: RARb:RXRa (NR concentration 270 nM, RXRa partner concentration 90 nM)
Procedure, shortened: as §1

| Sequence | PBM binding z-score [1] | PBM binding z-score [2] | PBM binding z-score [3] | PBM binding z-score [4] | PBM binding z-score [5] | PBM binding z-score [6] | PBM binding z-score [7] | PBM binding z-score [8] | PBM binding z-score [9] | PBM binding z-score [10] |
| --- | --- | --- | --- | --- | --- | --- | --- | --- | --- | --- |
| CCTACTGGGCCATCAGGACATTGATATCAACGTT | 3.58 | 3.83 | 0.0869 | 0.0679 | 0.687 | -0.0432 | -0.0909 | 0.486 | 0.102 | 0.235 |
| ACTAGCAGGCCAAGTTTTGGTCACTCAAACAAAG | 0.635 | 0.635 | -0.425 | -0.348 | -0.321 | -0.259 | -0.809 | 0.113 | -0.612 | 0.742 |
| TCATATAGGTAAAGGTGAAAATCGAACGATATGA | 3.76 | 4.08 | 1.54 | 1.02 | 0.818 | 0.873 | 0.241 | 1.5 | 0.976 | 1.73 |
| AATACAGGGTCACTAGGCCAGAGTAGGTACGAAT | 3.83 | 5.94 | 2.04 | 1.71 | 2.24 | 3.28 | 0.432 | 4.51 | 0.176 | 4.39 |
| AGACTGAGGTTACCAAAGATCAGGGAAACGCTTG | 0.451 | 1.01 | -0.133 | -0.273 | 0.133 | 1.42 | -0.0396 | 1.82 | -0.111 | 2.08 |
| GCATATAGGTAATACAATGTGAAAGTCCGATTGT | 4.03 | 2.5 | 1.42 | 1.13 | 0.581 | 0.112 | 0.544 | 0.557 | 0.819 | 0.0649 |
| ATATGTAGGTTATCGGGTCATTTAGTTTGCGCAT | 7.62 | 7.25 | 1.55 | 1.71 | 3.3 | 3.33 | 4.87 | 3.6 | 1.47 | 2.56 |
| GCTGCTAGGTCAACTGTTGGTCAGCTAAAGCTCG | 5.26 | 4.32 | 0.227 | -0.586 | 1.68 | 1.48 | -0.906 | 2.9 | -0.53 | 4.42 |
| CCTACTGGGCCATCAGGTAATTGATATCAACGTT | 4.07 | 4.05 | -0.379 | 0.313 | 0.173 | -0.337 | -0.167 | -0.328 | -0.0481 | 0.0726 |
| ATACCAAGGAGATCGTGAGGTCGTTGATACTAAC | -0.488 | -0.258 | -0.211 | 0.112 | 0.128 | 1.65 | 1.21 | 0.973 | -0.464 | 0.331 |
| TTACCAAGGTGCAGGTCGTTGATCCCTCTGTAGA | -0.00827 | 0.492 | -0.281 | -1.32 | -0.014 | 0.4 | 0.135 | 0.7 | -0.516 | 0.624 |
| AGAACGAGGGCAATGAGGTGATAGCACGGGTGGC | 3.36 | 3.33 | 0.776 | 0.448 | 0.588 | 1.06 | 0.905 | 0.818 | 0.144 | 2.13 |
